Records with an inconclusive call do not appear. Where a call stands in place of a potency, no number is given. The source made the active and inactive calls. Calls come from the whole dose curve; as a rule, active = well fitted cell-killing curve with a large enough effect in the repeat runs; inconclusive = weak or mixed curves, or effect the other way; inactive = flat fitted curve, though single readings scatter.
Assay: qHTS assay to identify small molecule agonists of the estrogen receptor beta (ER-beta) signaling pathway - cell viability counter screen (AID 1259380); note: nearly all actives have a fitted effect of over 30% in size
Conditions: ER-beta-bla HEK293T viability, CellTiter-Glo luminescence, 16 h; series mostly up to 92.4 µM
From the text: National Center for Advancing Translational Sciences [NCATS]
NIH Chemical Genomics Center [NCGC]
U.S. Environmental Protection Agency [EPA]
National Institutes of Environmental Health Sciences [NIEHS]
National Toxicology Program [NTP]
U.S. Food and Drug Administration [FDA]
Estrogen receptor (ER), a nuclear hormone receptor, plays an important role in development, metabolic homeostasis and reproduction. Two subtypes of ER, ER-alpha and ER-beta, have similar expression patterns with some uniqueness in both types. Endocrine disrupting chemicals (EDCs) and their interactions with steroid hormone receptors like ER causes disruption of normal endocrine function. To identify the compounds that activate ER signaling, an ER beta-UAS-bla GripTite cell line (Life Technologies, Madison, WI, USA) containing a beta-lactamase reporter gene under the control of an UAS response element was used to screen Tox21 10K compound library. The cytotoxicity of the Tox21 compound library against the ER-beta-bla cell line was tested in parallel by measuring the cell viability using CellTiter-Glo assay in the same wells.
Tox21 Assay Protocol Summary:
ER-beta-UAS-bla HEK293T cells were dispensed at 2,000 cells/5 uL of assay medium containing 2% charcoal stripped FBS per well into black wall/clear-bottom 1536-well plates using a Multidrop Combi (ThermoFisher Scientific, Waltham, MA) dispenser. After the assay plates were incubated at a 37C and 5% CO2 for 6 hr, 23 nL of compounds dissolved in DMSO, positive controls or DMSO only was transferred to the assay plate by a Pintool station (Kalypsys, San Diego, CA). The plates were incubated at 37C and 5% CO2 for 16 hr. Then 1 uL of LiveBLAzerTM B/G FRET substrate was added using a BioRAPTR FRD (Flying Reagent Dispenser, Aurora Discovery, San Diego, CA) and then the plates were incubated at room temperature for 2 hours, and fluorescence intensity was measured by an Envision plate reader (PerkinElmer, Shelton, CT). For cell viability readout that measures cytotoxicity, 4 uL/well of CellTiter-Glo reagent was added into the assay plates using a FRD. After 30 min incubation at room temperature, the luminescence intensity in the plates was measured using a ViewLux (PerkinElmer) plate reader.
With `CNC(=O)Oc1cc(C)c(N(C)C)c(C)c1` the Potency was “inactive”.
For `O=C(Cl)C(Cl)Cl`, the Potency was “inactive”.
In the case of `COc1ccc2c(C(=O)c3ccc(Cl)cc3)c(C)n(CC(=O)O)c2c1`, the Potency is reported as “inactive”.
For `CC(O)CCl` (stereo not given), the Potency was “inactive”.
With `CCN(CCO)CCn1c(Cc2ccccc2)nc2c1c(=O)n(C)c(=O)n2C` the Potency was “inactive”.
In the case of `CN(C)CCc1c[nH]c2cccc(OP(=O)(O)O)c12`, the Potency is reported as “inactive”.
With `CNC(=O)Oc1ccccc1C(C)C` the Potency was “inactive”.
With `CN(C)CCN(C)C` the Potency was “inactive”.
With `CCC1(c2ccccc2)CCC(=O)NC1=O` (stereo not given) the Potency was “inactive”.
With `C[C@H](CN1CCOCC1)C(C(=O)N1CCCC1)(c1ccccc1)c1ccccc1` the Potency was “inactive”.
For `CC1NCCOC1c1ccccc1` (stereo not given), the Potency was “inactive”.
For `Cc1ccc(S(=O)(=O)N[C@@H](CCCCN)C(=O)CCl)cc1`, the Potency was “inactive”.
With `NNC(N)=O` the Potency was “inactive”.
For `CCOC(=O)C(SP(=S)(OC)OC)c1ccccc1` (stereo not given), the Potency was “inactive”.
With `CNC(=O)O/N=C(/CSC)C(C)(C)C` the Potency was “inactive”.
For `Clc1cc2c(cc1Cl)Oc1cc(Cl)c(Cl)cc1O2`, the activity change, negative = cytotoxicity was 2.45% [at 0.349 µM] (inactive).
With `CCOC(=O)CC(SP(=S)(OC)OC)C(=O)OCC` (stereo not given) the Potency was “inactive”.
For `CCOP(=S)(OCC)SCCl`, the Potency was “inactive”.
With `C(COCC1CO1)OCC1CO1` (stereo not given) the Potency was “inactive”.
With `O=C(O)CBr` the Potency was “inactive”.
For `COP(=O)(O)OC`, the Potency was “inactive”.
In the case of `N[C@@H]1C[C@H]1c1ccccc1`, the Potency is reported as “inactive”.
With `BrCCc1ccccc1` the Potency was “inactive”.
For `NCCOS(=O)(=O)O`, the Potency was “inactive”.
With `O=C/C=C/c1ccco1` the Potency was “inactive”.
In the case of `NCC1(CC(=O)O)CCCCC1`, the Potency is reported as “inactive”.
With `Nc1c(Cl)c(F)nc(OCC(=O)O)c1Cl` the Potency was “inactive”.
With `O=c1[nH]c2ccccc2n1C1CCNCC1` the Potency was “inactive”.
For `CC(C)N(Cc1ccccc1)C(=O)C(C)(C)C`, the Potency was “inactive”.
For `CCCOC(=O)Cc1ccc(OCC(=O)N(CC)CC)c(OC)c1`, the Potency was “inactive”.
In the case of `COP(=O)(OC)O/C(C)=C/C(=O)N(C)C`, the Potency is reported as “inactive”.
In the case of `ClCCCCCCCl`, the Potency is reported as “inactive”.
In the case of `CC(Cc1ccccc1)NCCn1cnc2c1c(=O)n(C)c(=O)n2C` (stereo not given), the Potency is reported as “inactive”.
In the case of `Clc1ccc(C(Cl)(Cl)Cl)cn1`, the Potency is reported as “inactive”.
In the case of `COc1ccc(C=O)cc1O`, the Potency is reported as “inactive”.
With `CC(C)(C1CCC(O)CC1)C1CCC(O)CC1` (stereo not given) the Potency was “inactive”.
In the case of `CCCCCCC1CCOC1=O` (stereo not given), the Potency is reported as “inactive”.
For `CCN[C@@H](C)Cc1ccccc1`, the Potency was “inactive”.
For `CC(C)[C@]12CC(=O)[C@H](C)[C@H]1C2`, the Potency was “inactive”.
In the case of `CCC(CC)(CNC(=O)CCCO)c1cccc(OC)c1`, the Potency is reported as “inactive”.

— PubChem BioAssay (Tox21)
